ATXN2 expr inh – ATXN2 expression inhibition | 360,000 compounds, 0.72% hits | Potency, µM (doses to about 57 µM), without a hit: top-dose activity change, negative = inhibition, actives largely listed as inhibitors | HEK-293 ATXN2-luciferase reporter, luminescence, 24 h; note: potency is the fitted concentration of half-maximal effect; % is set by controls: 0 for no effect and ±100 for the full control effect; nearly all actives have a fitted effect of over 55% in size
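qHTS (up to 57 uM final) was run with 24 h compound exposure of reporter cells at 37 °C. Each well was multiplexed: SteadyGlo luminescence measured ATXN2-luciferase expression after a fluorogenic Gly-Phe-AFC viability readout (25 uM final).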
Giardia kill – Giardia lamblia killing; activity change, % at 7.66 µM, hits read low; Giardia lamblia trophozoite viability; 340,000 compounds, 0.15% hits; in the data active = activity change below about -80%; inconclusive = between about -30% and that limit;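 note: parasites exposed to compound for two days anaerobically before the ATP read; % is set by controls: 0 for no effect and ±100 for the full control effect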
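Luminescence from cellular ATP indicates surviving trophozoites (100 cells/well) following 48 hrs anaerobic compound treatment at 37 deg C; signal develops 15-30 min at room temperature.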
TGFb SMAD3 inh – inhibitors of TGF-b signaling. HepG2 CAGA-GFP TGF-b/SMAD3 reporter, GFP fluorescence, 18 h; TGF-beta stimulated, 500 pg/mL final. Potency, µM (top dose mostly 46.1 µM), without a hit: at the top dose activity, negative = inhibition, actives largely listed as inhibitors. 410,000 compounds, 1.2% hits. AID 588855; note: potency is the fitted concentration of half-maximal effect; % is set by controls: 0 for no effect and ±100 for the full control effect; nearly all actives have a fitted effect of over 65% in size
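Using HEPG2 CAGA-GFP reporter cells at 1000 cells/well, we pinned test compounds, stimulated with recombinant TGF-beta (500 pg/mL final) and measured total well GFP after 18 h.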
HepG2 tox – kills HepG2 cells in TGF-b inhibitor counter-screen; HepG2 CAGA-GFP viability, ATP luminescence, 18 h; Potency, µM (doses to about 46.1 µM), for inactives: at the highest dose activity change, negative = cytotoxicity, hits mostly cytotoxic; 410,000 compounds, 0.76% hits; note: potency is the fitted concentration of half-maximal effect
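CellTiter-Glo luminescence gave cytotoxicity after 18 hours at 37 degrees C. The cells were HepG2 CAGA-GFP in 1% FBS DMEM, stimulated with 500 pg/mL TGF-beta after compound addition. %Activity was normalised to no-cell wells (complete cell-killing) and DMSO (no toxicity), and curves were fitted and classified.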
uPA generation – blocks generation of uPA at the cell surface; cell surface uPA generation assay, qHTS; Potency, µM (doses to about 38.3 µM), inactives show at the top dose activity change, negative = inhibition, usual class: inhibitors; 330,000 compounds, 0.31% hits; AID 540303; active = well fitted inhibition curve with a large enough effect; inconclusive = small, poorly fitted or top-dose-only effect; inactive = no such curve, though single readings can be large or run the other way; tested in mouse RAW 264.7 cells; note: potency is the fitted concentration of half-maximal effect; % is set by controls: 0 for no effect and ±100 for the full control effect; nearly all actives have a fitted effect of over 55% in size
ATXN viability – cell viability loss in ATXN counter-screen; 400,000 compounds, 0.49% hits; Potency, µM (doses to about 56.7 µM), usual class: cytotoxic; S2 cells (HEK-293 line with an ATXN2-luciferase reporter) viability, CellTiter-Fluor protease fluorescence, 24 h; AID 651635; note: potency is the fitted concentration of half-maximal effect; nearly all actives have a fitted effect of over 40% in size
An asterisk follows results filed as active; i = inactive; u = inconclusive; x = no result shown; [ ] = remark or other dose. Hits are enriched below; roughly 2.6% of the tested compounds scored in any of these assays. Unless noted, calls come from the whole dose curve; as a rule, active = well fitted curve in the direction sought with a large enough effect; inconclusive = small, poorly fitted or top-dose-only effect, or another doubt; inactive = no such curve, though single readings can be large; an effect the other way counts as inactive or inconclusive.

SMILES	ATXN2 expr inh	Giardia kill	TGFb SMAD3 inh	HepG2 tox	uPA generation	ATXN viability
C=C(C)c1cccc(C(C)(C)NC(=O)Nc2cc(C)ccn2)c1	-0.6%	-29.3	11.2µM*	-17.1%	13.2%	u
CCCNC(=O)c1ccc2c(c1)N=C(C)c1c(C)ccc(C)c1S2	-7.3%	x	u	-22.1%	x	u
CC1CN(CC(=O)NCCc2ccncc2)Cc2ccccc2O1 (stereo not given)	x	x	x	x	x	i
CCOC(=O)N1CCN(S(=O)(=O)c2ccc(C(=O)N(CCCN(C)C)c3nc4ccc(Cl)cc4s3)cc2)CC1	u	-26.5	u	11.2µM*	-1.2%	u
COc1cc(/C=C/c2nc(C#N)c(N3CCC(C)CC3)o2)cc(OC)c1OC	x	x	-22.2%	-23.8%	x	x
C=CCC[C@@H](Cc1ccc(F)cc1)C(=O)OC[C@H]1CCCN1C(=O)[C@@H](CC=C)CC(=O)N[C@H](CO)Cc1ccccc1	u	-6.8	u	-20.1%	u	u
Cc1ccc(CNC(=O)c2cccn2-c2nnc(N3CCCC3)s2)cc1	x	x	u	-32.1%	x	x
CC(C)(C)COc1ccc(-n2cc(C(=O)O)cn2)cc1C#N	103.0%	x	x	x	x	x
O=C(Nc1ccc(OC(F)F)cc1)c1nc(SCc2ccccc2F)ncc1Cl	x	x	-1.1%	-11.2%	x	x
C[C@H](CO)N1C[C@H](C)[C@@H](CN(C)C(=O)Nc2ccc(C(F)(F)F)cc2)Oc2c(NC(=O)Nc3ccc(C(F)(F)F)cc3)cccc2C1=O	u	-26.4	14.1µM*	-114.0%	u	15.8µM*
CCC(=O)O[C@@H]1CC(=O)O[C@H](C)C/C=C/C=C/[C@H](O)[C@H](C)C[C@H](CC=O)[C@H](O[C@@H]2O[C@H](C)[C@@H](O[C@H]3C[C@@](C)(O)[C@@H](OC(=O)CC)[C@H](C)O3)[C@H](N(C)C)[C@H]2O)[C@H]1OC	x	x	x	x	x	i
Oc1cc(-c2ccncc2)cc2cccnc12	3.55µM*	-24.9	u	11.2µM*	u	i
CCCCCc1ccc(OCCC[n+]2ccccc2)c(CCCCC)c1	u	-10.8	u	-114.1%	-12.1%	u
CCc1cccc(C)c1NC(=O)CSc1nnc(CC)n2c1cc1occc12	x	x	7.94µM*	-24.7%	x	x
COc1ccc(-c2cc3nc(NCCCN(C)C)n(C)c(=O)c3s2)c(C)c1	-23.8%	x	u	3.55µM*	x	i
N#C/C(=C(/O)CCl)c1nc2ccccc2[nH]1	u	26.1	10µM*	-31.3%	-7.3%	u
O=C(COC(=O)c1cc([N+](=O)[O-])ccc1Cl)NC1CCCC1	0.3%	1.7	-1.1%	4.6%	0.2%	i
COc1cccc(-c2sc3ccccc3c2-c2ccc(OCCN3CCCCC3)cc2)c1	u	2.9	0.9%	-40.6%	-2.4%	x
C/C=C1\COC(C(=O)NCc2ccncc2)(C(F)(F)F)C=C1C=C1CCCCC1 (stereo not given)	-14.5%	35.1	10µM*	-26.6%	-0.5%	i
CC(=O)c1ccc(-c2cccs2)s1	-0.6%[11.3 µM]	-12.6	10µM*	-36.7%	0.1%	i
CC(C)(C)OC(=O)N[C@@H](Cc1ccccc1)c1nnc(S(=O)(=O)Cc2cccc(F)c2)o1	u	12.6	11.2µM*	-102.2%	-14.1%	x
CCOC(=O)COc1ccc(S(=O)(=O)c2ccc(OCC(=O)OCC)cc2)cc1	5.2%	10.5	-4.4%	12.6µM*	1.9%	i
C/C=C1\COC(C(=O)NC)(C(F)(F)F)C=C1C=C1CCCCC1 (stereo not given)	x	5.7	15.8µM*	-58.7%	x	x
CCCS(=O)(=O)c1ncc(Cl)c(C(=O)Nc2sc3c(c2C(=O)NCC)CCCC3)n1	x	x	u	-15.3%	x	x
Cc1nn(C)c(C)c1CNC(=O)c1cnn2c1NC(c1ccccc1)CC2C(F)(F)F (stereo not given)	3.6%	11.8	-23.7%	-16.5%	10.9%	i
SMILES	ATXN2 expr inh	Giardia kill	TGFb SMAD3 inh	HepG2 tox	uPA generation	ATXN viability
COc1cccc(-c2sc3ccc(OC)cc3c2-c2ccc(OCCN3CCCC3)cc2)c1	u	-2.1	u	-106.9%	-5.6%	u
Oc1nc(Nc2ccc(F)cc2)sc1/C=C1\C=Nc2ccccc21	-2.4%	2.3	u	-26.7%	-1.2%	u
Cc1ccc2oc3nc(C)c(C(=O)O)cc3c(=O)c2c1	11.3%	-1.3	u	11.2µM*	-4.8%	i
CC(=O)c1cccc(NC(=O)c2cc(-c3ccc4c(c3)OCCO4)on2)c1	-25.7%	x	u	-42.0%	x	u
COc1ccc(C2/C=C\CN(C(=O)C3CCCCC3)C(Cc3ccccc3)C(=O)N2Cc2ccc(F)cc2)cc1 (stereo not given)	x	-5.1	-23.2%	-8.3%	x	x
COc1ccc(OC)c(NC(=O)NC2CCCCCCC2)c1	9.7%	-21.8	1.5%	-20.1%	-22.6%	i
COc1ccc(-c2csc(NC(C)c3nc4cc(Cl)c(N5CCCCC5)cc4n3CCOCCO)n2)cc1 (stereo not given)	-35.7%	0.1	u	-7.4%	-30.0%	u
CSc1cccc(Nc2cc(C(=O)NCCc3ccc(Cl)cc3)c3ccccc3n2)c1	u	x	10µM*	-33.3%	x	i
O=S(=O)(c1ccc(Br)cc1)N1CCOCC1	x	7.3	8.3%	-2.0%	x	x
CCOc1ccccc1N(CC)C(=O)c1cc2c(=O)n(CC)c3ccccc3c2s1	u	x	17.8µM*	-43.9%	x	u
Cc1cccc(-c2nnc(SCCC(=O)O)o2)c1	1.41µM*	x	-4.7%	-6.2%	x	i
CC(=O)NC(c1ccccc1)c1cc(Cl)c2cccnc2c1O (stereo not given)	7.94µM*	1.6	u	-17.1%	-16.8%	i
Cc1cc(OCC(=O)N2CCC(c3nc4ccccc4s3)CC2)ccc1Cl	u	x	10µM*	-10.4%	x	u
CCS(=O)(=O)Nc1cc(C(=O)N2CCCN(C=O)CC2)c2c(c1)nc(-c1ccccc1)n2C	x	x	x	x	x	i
COCc1ccc(O)c2ncccc12	u	-13.0	1.58µM*	-77.2%	-7.8%	u
COc1cc(CN2CCC3(CCC(CNC(=O)c4cc(C)nn4C)O3)CC2)ccc1F (stereo not given)	x	x	x	x	x	i
O=C(c1ccc(N2CCCC2)c([N+](=O)[O-])c1)N1CCN(CCO)CC1	-2.6%	1.6	-2.7%	7.94µM*	4.5%	i

Bioassay records (PubChem)
